Laboratory results from the supplement of paper PMC9433436.
± gives the standard deviation of the averaged measurements. Over roughly 4,100 sequences, “relative kcat/Km (krel) vs genomic leader AAAGAU” has its median near 1.7; the highest 2% begin near 6.5. The sample as a whole holds a higher share of the highest values than the screen did.

Biological target: T1, E. coli RNase P holoenzyme (M1 P RNA + rnpA protein) (UniProt P0A7Y8)
T1 sequence: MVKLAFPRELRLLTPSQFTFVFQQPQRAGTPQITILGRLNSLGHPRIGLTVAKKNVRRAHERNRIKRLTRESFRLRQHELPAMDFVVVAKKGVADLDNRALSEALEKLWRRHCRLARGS
Assay: relative kcat/Km (krel) vs genomic leader AAAGAU (relative (reference leader = 1)); higher = faster RNase P cleavage
Protocol: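 HTS-Kin: a pool of ptRNA-Met (21C construct) with all 4096 combinations of 5' leader nucleotides N(-6) to N(-1) was processed in vitro by E. coli RNase P (P RNA + rnpA/C5 protein) under multiple-turnover conditions at 37 C, pH 8, 17.5 mM MgCl2. Residual substrate was Illumina-sequenced at several fractions reacted, and relative kcat/Km (krel) was computed by internal competition kinetics, calibrated to the genomic leader (AAAGAU = 1). The listed hexamer is the varied N(-6)..N(-1) leader (DNA letters), and it sits between a fixed 5' stem-loop flank (GCAUGCACGAAAGUGCGUGCUAUGAA) and the mature tRNA-Met starting GGCUACGUAGCUCAGUUGG. Two technical replicates are averaged.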

[1] = fraction of substrate reacted: ~9-10% (9.79% repeat 1, 9.1% repeat 2)
[2] = fraction of substrate reacted: ~13-16% (15.68% repeat 1, 13.17% repeat 2)
[3] = fraction of substrate reacted: ~26-29% (28.66% repeat 1, 26.4% repeat 2)

Row | Sequence | relative kcat/Km [1] | relative kcat/Km [2] | relative kcat/Km [3]
1 | CACCGC | 2.34 ± 0.56 | 3.87 ± 1.6 | 5.89 ± 2.7
2 | TGGACC | 0.825 ± 0.51 | 0.618 ± 0.3 | 0.551 ± 0.0088
3 | CAAAGG | 0.345 ± 0.3 |  | 
4 | TGATAT | 1.84 ± 0.025 | 3.77 ± 0.75 | 6.11 ± 3.1
5 | AGTGTG |  |  | 0.473 ± 0.33
6 | AAATAT | 1.72 ± 0.35 | 3.11 ± 0.79 | 4.74 ± 2.4
7 | CTTATT | 2.42 ± 1 | 2.76 ± 0.34 | 3.73 ± 1.6
8 | TATACA | 1.36 ± 0.29 | 2.13 ± 0.035 | 3.02 ± 1.8
9 | GACAGC | 3.44 ± 1 | 4.06 ± 0.54 | 5.59 ± 1.6
10 | AGAAAG | 1.38 ± 1.3 | 1.14 ± 0.7 | 2.2 ± 0.47
11 | CTCGTA | 3.1 ± 0.69 | 3.21 ± 0.68 | 4.83 ± 2
12 | TCGGAA | 1.2 ± 1.2 | 1.23 ± 0.93 | 1.33 ± 0.09
13 | TTCAAG | 2.98 ± 2.4 | 3.38 ± 0.47 | 5.77 ± 2
14 | TTCCAC | 5.3 ± 2 | 6.51 ± 1.3 | 9.46 ± 4.2
15 | CCCTCT | 2.96 ± 0.6 | 3.23 ± 0.81 | 3.9 ± 0.73
16 | GTACGC | 2 ± 0.098 | 2.7 ± 0.46 | 3.72 ± 1.3
17 | GACGCA | 3.33 ± 1.3 | 3.62 ± 0.97 | 5.24 ± 1.8
18 | CTCGTC | 2.68 ± 0.76 | 3.41 ± 0.98 | 5.19 ± 2
19 | TTTTGG | 0.508 ± 0.012 |  | 0.844 ± 0.31
20 | GGCATT | 1.85 ± 0.77 | 2.15 ± 0.27 | 3.37 ± 1.4
21 | CAGCTA | 1.51 ± 0.56 | 1.21 ± 0.27 | 1.85 ± 0.51
22 | GCTCGG | 0.809 ± 0.37 | 0.268 ± 0.21 | 0.748 ± 0.15
23 | TGCTGC | 1.63 ± 0.12 | 1.51 ± 1.2 | 2.71 ± 1
24 | ACCCCC | 2.28 ± 0.72 | 1.22 ± 0.62 | 3.15 ± 1.3
25 | TTGCAG |  |  | 1.37 ± 0.19
26 | GTCGGA |  | 1.67 ± 1.1 | 1.51 ± 1.2

Row | Sequence | relative kcat/Km [1] | relative kcat/Km [2] | relative kcat/Km [3]
27 | CCATAG |  | 0.327 ± 0.075 | 1.95 ± 0.2
28 | TGCCAA | 3.18 ± 1.1 | 2.55 ± 0.62 | 4.09 ± 1
29 | ATGCAG |  | 0.709 ± 0.22 | 0.668 ± 0.4
30 | TTCAAT | 4.1 ± 1.6 | 5.53 ± 0.71 | 9.07 ± 3.9
31 | CCCGCA | 3.38 ± 0.43 | 3.43 ± 1.2 | 4.58 ± 1.4
32 | ATAGTC | 1.61 ± 0.89 | 1.42 ± 1 | 1.68 ± 0.75
33 | ACTAGG |  |  | 0.408 ± 0.15
34 | TCGGTG | 0.643 ± 0.43 |  | 0.367 ± 0.27
35 | AACTGG |  |  | 0.249 ± 0.046
36 | TAAAGG |  |  | 0.833 ± 0.34
37 | GACCGA | 3.3 ± 0.89 | 4.27 ± 2.1 | 6.73 ± 2.8
38 | AGTCGA | 2.68 ± 0.35 | 3.65 ± 1.2 | 5.59 ± 2
39 | TCGTCC | 3.8 ± 0.41 | 5.03 ± 1.6 | 6.93 ± 3.5
40 | GTCCCC | 2.87 ± 2.5 | 4.17 ± 0.82 | 5.29 ± 1.4
41 | GAGTTT | 1.6 ± 0.65 | 1.28 ± 0.17 | 2.05 ± 0.46
42 | TGTCAC | 3.25 ± 2.2 | 4.8 ± 0.85 | 7.18 ± 3
43 | ATCGTA | 3.1 ± 0.36 | 3.67 ± 0.92 | 5.45 ± 2.6
44 | GGCGCA | 1.73 ± 0.44 | 2 ± 1.2 | 3.02 ± 1.3
45 | TTCTAT | 5.38 ± 0.96 | 7.59 ± 1.6 | 10.5 ± 4.7
46 | GTCATA | 4.4 ± 2 | 4.91 ± 0.65 | 7.54 ± 3
47 | TACTAC | 5.21 ± 2 | 6.73 ± 1.9 | 9.59 ± 4
48 | ATCGAA | 3.16 ± 0.35 | 5.71 ± 1.4 | 8.19 ± 3.6
49 | CCCTGT |  |  | 1.59 ± 0.87
50 | GTGTAC | 1.78 ± 0.16 | 2.012 ± 0.0038 | 3.45 ± 1
51 | TGCTTC | 2.79 ± 0.96 | 2.83 ± 0.76 | 3.73 ± 1.2
